From PubChem BioAssay (NCI)
Compounds without any hit were thinned out: in the full panel of roughly 79,000, 15% have a hit. Calls of active or inactive are those of the source. No stated cut-off is given here; in the data, active means growth inhibition above about 70%; inactive means the rest.

Legend:
[1] = NCI Yeast Anticancer Drug Screen. Data for the rad52 strain (AID 147);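 further: 0% = growth of vehicle-treated control cultures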; settings: S. cerevisiae rad52 mutant growth inhibition, active compounds read high
How it was run: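 Genetically altered yeast (DNA damage repair defect) treated with compound; inhibition calculated relative to vehicle.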

[2] = NCI Yeast Anticancer Drug Screen. Data for the wt1 strain (AID 149);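 further: 0% = growth of vehicle-treated wt1 cultures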; settings: S. cerevisiae wt1 strain (SPY 50644) growth inhibition, active compounds read high
How it was run: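 Readout: yeast growth inhibition, normalised to vehicle controls, in the wt1 strain exposed to test compounds.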

[3] = NCI Yeast Anticancer Drug Screen. Data for the rad50EPP+ strain (AID 151);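 further: 0% = growth of vehicle-treated control cultures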; settings: S. cerevisiae rad50 mutant strain, active compounds read high
How it was run: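 Strain rad50EPP+; compound exposure; % growth inhibition vs vehicle.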

[4] = NCI Yeast Anticancer Drug Screen. Data for the mgt1 strain (AID 153); settings: S. cerevisiae mgt1 mutant growth inhibition, active compounds read high
How it was run: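 Read-out: yeast growth inhibition vs vehicle control. Strain mgt1, drawn from a panel altered in DNA damage repair or cell cycle control.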

[5] = NCI Yeast Anticancer Drug Screen. Data for the rad50 strain (AID 155);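 further: 0% = growth of vehicle-only cultures of the same strain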; settings: S. cerevisiae rad50 strain growth inhibition, active compounds read high
How it was run: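 Compounds were tested on a yeast strain with an engineered DNA damage repair alteration; the reported value is growth inhibition normalised to vehicle treatment.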

[6] = NCI Yeast Anticancer Drug Screen. Data for the mec2-1 strain (AID 157); settings: S. cerevisiae mec2-1 strain, active compounds read high
How it was run: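 Cells of the genetically defined mec2-1 yeast strain are incubated with test compound. Inhibition of growth is calculated against vehicle-treated controls.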

[7] = NCI Yeast Anticancer Drug Screen. Data for the rad14 strain (AID 159);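 further: 0% = growth of vehicle-treated control cultures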; settings: S. cerevisiae rad14 strain growth inhibition, active compounds read high
How it was run: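 Compound-treated yeast with a defined DNA-repair lesion; growth inhibition normalised to vehicle-treated cultures.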

[8] = NCI Yeast Anticancer Drug Screen. Data for the sgs1 mgt1 strain (AID 161);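 further: 0% = growth of cultures given vehicle only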; settings: S. cerevisiae sgs1 mgt1 strain, active compounds read high
How it was run: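 Test agents were incubated with a DNA-repair-mutant yeast strain. Growth was then read and compared against vehicle-treated controls.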

[9] = NCI Yeast Anticancer Drug Screen. Data for the CLN2oe strain (AID 163);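 further: 0% = growth of vehicle-only control cultures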; settings: S. cerevisiae CLN2oe strain, active compounds read high
How it was run: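 Strain altered in cell-cycle control, incubated with compound; growth compared to solvent-treated controls.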

[10] = NCI Yeast Anticancer Drug Screen. Data for the cln2 rad14 strain (AID 165);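 further: 0% = growth equal to vehicle treated cultures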; settings: S. cerevisiae cln2 rad14 strain, active compounds read high
How it was run: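 The screen exposed genetically defined yeast (cln2 rad14) to test compounds and scored growth inhibition relative to vehicle-treated controls.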

[11] = NCI Yeast Anticancer Drug Screen. Data for the bub3 strain (AID 167); settings: S. cerevisiae bub3 mutant strain, active compounds read high
How it was run: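 Growth of a checkpoint-deficient yeast mutant is measured after compound exposure. Values represent inhibition relative to vehicle.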

[12] = NCI Yeast Anticancer Drug Screen. Data for the wt2 strain (AID 169);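 further: 0% = growth of vehicle-treated yeast cultures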; settings: S. cerevisiae wt2 strain growth inhibition, active compounds read high
How it was run: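 Steps: yeast strain treated with compound; growth recorded; inhibition calculated relative to cultures given vehicle alone.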

[13] = NCI Yeast Anticancer Drug Screen. Data for the mlh1 strain (AID 171);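 further: 0% = growth of vehicle-treated control cultures of the same strain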; settings: S. cerevisiae mlh1 strain growth inhibition, active compounds read high
How it was run: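 Yeast screen: mutant strain plus compound, growth scored against vehicle control wells.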

[14] = NCI Yeast Anticancer Drug Screen. Data for the sgs1 strain (AID 173);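 further: 0% = growth of vehicle-only control cultures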; settings: S. cerevisiae sgs1 mutant, active compounds read high
How it was run: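 Inhibition of yeast growth served as the measure. The mutant strain was treated with each compound, and growth was normalised to cultures receiving vehicle alone.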

[15] = NCI Yeast Anticancer Drug Screen. Data for the mlh1 rad18 strain (AID 175); settings: S. cerevisiae mlh1 rad18 strain growth inhibition, active compounds read high
How it was run: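 Compound-treated yeast growth, normalised to vehicle controls. Strain bears defined DNA repair mutations.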

[16] = NCI Yeast Anticancer Drug Screen. Data for the rad18 strain (AID 177); settings: S. cerevisiae rad18 mutant growth inhibition, active compounds read high
How it was run: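 Inhibition values reflect reduced yeast growth compared with vehicle-treated controls, using a strain engineered with a DNA damage repair defect.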

[17] = at 5.0 µM (retest, dose inferred, filed as 0.5)
[18] = at 50.0 µM (retest, dose inferred, filed as 5.0)

Measured: growth inhibition

C[CH2][Sn]([CH2]C)([O]S(C)(=O)=O)[O]S(C)(=O)=O
inactive: [1]; at 1.2 µM -24% | [1]; at 3.7 µM -17% | [1]; at 11.0 µM -24% | [1]; at 33.0 µM -10% | [1]; at 100.0 µM 11% | [2]; at 1.2 µM -27% | [2]; at 3.7 µM -9% | [2]; at 11.0 µM -15% | [2]; at 33.0 µM -12% | [2]; at 100.0 µM -2% | [3]; at 1.2 µM -28% | [3]; at 3.7 µM -30% | [3]; at 11.0 µM -25% | [3]; at 33.0 µM -14% | [3]; at 100.0 µM -19% | [4]; at 1.2 µM 0% | [4]; at 3.7 µM 0% | [4]; at 11.0 µM -11% | [4]; at 33.0 µM -7% | [4]; at 100.0 µM 37% | [5]; at 1.2 µM -21% | [5]; at 3.7 µM -6% | [5]; [17] 18% | [5]; at 11.0 µM -15% | [5]; at 33.0 µM -20% | [5]; [18] 57% | [5]; at 100.0 µM 6% | [6]; at 1.2 µM -15% | [6]; at 3.7 µM -4% | [6]; [17] 13% | [6]; at 11.0 µM -9% | [6]; at 33.0 µM -4% | [6]; [18] 58% | [6]; at 100.0 µM 16% | [7]; at 1.2 µM -21% | [7]; at 3.7 µM -18% | [7]; at 11.0 µM -17% | [7]; at 33.0 µM -10% | [7]; at 100.0 µM -9% | [8]; [17] 14% | [8]; [18] 58% | [8]; at 50.0 µM 50% | [9]; at 1.2 µM -78% | [9]; at 3.7 µM -94% | [9]; at 11.0 µM -65% | [9]; at 33.0 µM -103% | [9]; at 100.0 µM -62% | [10]; [17] 6% | [10]; [18] 18% | [10]; at 50.0 µM 46.2% | [11]; at 1.2 µM -28% | [11]; at 3.7 µM -25% | [11]; [17] 36% | [11]; at 11.0 µM -17% | [11]; at 33.0 µM -27% | [11]; [18] 50% | [11]; at 50.0 µM 45.5% | [11]; at 100.0 µM 24% | [12]; at 1.2 µM -56% | [12]; at 3.7 µM -44% | [12]; at 11.0 µM -46% | [12]; at 33.0 µM 3% | [12]; at 100.0 µM 55% | [13]; at 1.2 µM -51% | [13]; at 3.7 µM -29% | [13]; at 11.0 µM -33% | [13]; at 33.0 µM -37% | [13]; at 100.0 µM 0% | [14]; at 1.2 µM -27% | [14]; at 3.7 µM -16% | [14]; at 11.0 µM -22% | [14]; at 33.0 µM -7% | [14]; at 100.0 µM 15% | [15]; [17] 33% | [15]; at 50.0 µM 56.6% | [16]; at 1.2 µM -28% | [16]; at 3.7 µM -19% | [16]; at 11.0 µM -13% | [16]; at 33.0 µM -15% | [16]; at 100.0 µM 25%
active: [5]; at 50.0 µM 76.2% | [6]; at 50.0 µM 85.3% | [15]; [18] 80%

OC(c1ccc(Br)cc1)C(Cl)(Cl)Cl (stereo unspecified)
active: [1]; at 33.0 µM 87% | [1]; at 100.0 µM 98% | [2]; at 33.0 µM 89% | [2]; at 100.0 µM 99% | [3]; at 100.0 µM 95% | [4]; at 33.0 µM 89% | [4]; at 100.0 µM 100% | [5]; [17] 71% | [5]; at 33.0 µM 84% | [5]; [18] 99% | [5]; at 50.0 µM 81.2% | [5]; at 100.0 µM 97% | [6]; [17] 89% | [6]; at 33.0 µM 92% | [6]; [18] 99% | [6]; at 50.0 µM 86.8% | [6]; at 100.0 µM 99% | [7]; at 33.0 µM 84% | [7]; at 100.0 µM 98% | [8]; [18] 97% | [8]; at 50.0 µM 84.5% | [9]; at 33.0 µM 87% | [9]; at 100.0 µM 97% | [10]; [18] 98% | [10]; at 50.0 µM 80.8% | [11]; at 33.0 µM 91% | [11]; [18] 97% | [11]; at 50.0 µM 81.7% | [11]; at 100.0 µM 99% | [12]; at 33.0 µM 78% | [12]; at 100.0 µM 98% | [13]; at 33.0 µM 80% | [13]; at 100.0 µM 97% | [14]; at 33.0 µM 84% | [14]; at 100.0 µM 98% | [15]; [18] 99% | [15]; at 50.0 µM 76.2% | [16]; at 33.0 µM 90% | [16]; at 100.0 µM 98%
inactive: [1]; at 1.2 µM -5% | [1]; at 3.7 µM -1% | [1]; at 11.0 µM 5% | [2]; at 1.2 µM -13% | [2]; at 3.7 µM -11% | [2]; at 11.0 µM -1% | [3]; at 1.2 µM 4% | [3]; at 3.7 µM 3% | [3]; at 11.0 µM 4% | [3]; at 33.0 µM 38% | [4]; at 1.2 µM 20% | [4]; at 3.7 µM -1% | [4]; at 11.0 µM 5% | [5]; at 1.2 µM 16% | [5]; at 3.7 µM 14% | [5]; at 11.0 µM 21% | [6]; at 1.2 µM -19% | [6]; at 3.7 µM -19% | [6]; at 11.0 µM -1% | [7]; at 1.2 µM -23% | [7]; at 3.7 µM -16% | [7]; at 11.0 µM -7% | [8]; [17] 3% | [9]; at 1.2 µM 25% | [9]; at 3.7 µM 10% | [9]; at 11.0 µM 18% | [10]; [17] 68% | [11]; at 1.2 µM -17% | [11]; at 3.7 µM 15% | [11]; [17] -15% | [11]; at 11.0 µM 3% | [12]; at 1.2 µM -17% | [12]; at 3.7 µM -15% | [12]; at 11.0 µM -21% | [13]; at 1.2 µM -10% | [13]; at 3.7 µM -18% | [13]; at 11.0 µM -6% | [14]; at 1.2 µM 11% | [14]; at 3.7 µM 5% | [14]; at 11.0 µM 14% | [15]; [17] 62% | [16]; at 1.2 µM 4% | [16]; at 3.7 µM 4% | [16]; at 11.0 µM 32%
